CRE-bla Fsk = CRE-bla signaling modulation under forskolin stimulation | AID 662 | CHO CRE-bla reporter (cAMP response element driving beta-lactamase), forskolin EC10, beta-lactamase ratio | 71,000 compounds, 2.5% hits | Potency, µM (doses to about 38.2 µM), usual class: activators; active = well fitted activation curve with a large enough effect in the signal ratio, with a control signal flat, not every such curve was filed as active; inconclusive = small, poorly fitted or top-dose-only effect, or effect the other way, or a change in a side signal; the % refers to the signal ratio
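Reporter-gene assay: CHO cells with beta-lactamase behind cAMP responsive elements, co-treated with compound and EC10 NKH 477 for 3 hours at 37 degrees Celsius. Activity came from the 460/530 nm CCF4 emission ratio.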
HEK293 cAMP ctrl = raises cAMP in parental HEK293 cells, TSHR agonist counter-screen. parental HEK293 CNG cAMP sensor, membrane potential fluorescence. Potency, µM (series often up to 57.1 µM), hits mostly activators. 73,000 compounds, 2.5% hits; note: nearly all actives have a fitted effect of over 55% in size
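Parental HEK 293 cells stably expressing a cAMP-gated CNG channel were loaded with membrane potential dye containing 100 uM RO 20-1724 for 60 min. Compound added for 30 min; depolarization read as fluorescence intensity at 590 nm.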
TSHR agonist = agonists of human thyroid stimulating hormone receptor. P16473. HEK293-CNG-TSHR cells (CNG channel as cAMP sensor), membrane potential dye, cAMP. Potency, µM (series often up to 57.1 µM), most hits filed as activators. 73,000 compounds, 0.48% hits. AID 926; active = well fitted activation curve with a large enough effect in the main read-out, with a control signal flat, not every such curve was filed as active; inconclusive = small, poorly fitted or top-dose-only effect, or a change in a side signal; inactive = no such curve, though single readings can be large or run the other way; reference of the percent scale not stated here;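 note: the control signal comes from parental cells without the receptor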
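HEK 293 cells stably expressing TSHR and a cAMP-gated CNG channel; parental CNG-only cells as counterscreen. Cells preloaded 60 min with membrane potential dye plus 100 uM RO 20-1724, then compound 30 min; fluorescence read at 590 nm.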
USP2a inhib = USP2a (human) protease inhibition; O75604; USP2a enzymatic assay, qHTS inhibition; AID 927; Potency, µM (titrated, usually from 38.3 µM), hits mostly inhibitors; 60,000 compounds, 0.1% hits; note: nearly all actives have a fitted effect of over 60% in size
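20 nM USP2 core + cpd, 30 min RT; add 20 nM Ub-PLA2/20 uM NBD C6-HPC; read Ex460/Em535 at 0 h and 2.5 h. Normalized to NEM; qHTS curve fit/classification.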
Casp7 inh = allosteric or competitive inhibitors of human caspase-7. P55210. 75,000 compounds, 0.02% hits. Potency, µM (titrated, usually from 57.5 µM), usual class: inhibitors. recombinant caspase-7, Ac-DEVD-AFC fluorescence rate. AID 889; active = well fitted inhibition curve with a large enough effect in the main read-out, with a control signal flat, not every such curve was filed as active; inconclusive = small, poorly fitted or top-dose-only effect, or a change in a side signal
Target sequence (P55210 24-198 limits assumed): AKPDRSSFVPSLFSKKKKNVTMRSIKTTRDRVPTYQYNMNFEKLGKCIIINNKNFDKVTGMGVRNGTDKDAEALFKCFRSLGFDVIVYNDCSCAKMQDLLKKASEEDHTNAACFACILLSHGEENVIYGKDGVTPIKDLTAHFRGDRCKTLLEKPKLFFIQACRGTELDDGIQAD
Target sequence (P55210 207-303 limits assumed): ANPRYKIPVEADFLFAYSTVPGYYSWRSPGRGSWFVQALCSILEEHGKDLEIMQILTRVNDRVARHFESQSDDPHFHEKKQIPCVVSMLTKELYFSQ
Caspase-1 inhib = blocks human caspase-1 allosterically or competitively. Caspase-1 enzyme, Ac-WEHD-AFC fluorogenic rate. Potency, µM (top dose mostly 57.5 µM), actives largely listed as inhibitors. 75,000 compounds, 0.03% hits
Target sequence (P29466 120-297 limits assumed): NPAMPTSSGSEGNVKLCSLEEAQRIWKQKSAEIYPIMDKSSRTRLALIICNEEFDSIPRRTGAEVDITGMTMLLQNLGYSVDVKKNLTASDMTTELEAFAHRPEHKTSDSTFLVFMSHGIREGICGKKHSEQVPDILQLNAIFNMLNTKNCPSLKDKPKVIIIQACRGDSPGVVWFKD
Target sequence (P29466 317-404 limits assumed): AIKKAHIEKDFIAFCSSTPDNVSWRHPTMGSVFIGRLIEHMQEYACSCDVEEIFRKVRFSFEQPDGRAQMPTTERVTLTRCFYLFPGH
Large screens that a line does not name were inactive. The list is not random: actives were taken first. Their share in the collection is about 5%. Unless noted, calls come from the whole dose curve; as a rule, active = well fitted curve in the direction sought with a large enough effect; inconclusive = small, poorly fitted or top-dose-only effect, or another doubt; inactive = no such curve, though single readings can be large; an effect the other way counts as inactive or inconclusive.

O=c1c(-c2ccc(Cl)cc2)nc2cnc(N3CCOCC3)nc2n1C1CC1	CRE-bla Fsk inconclusive
c1ccc(Cn2nnc3c(N4CCOCC4)ncnc32)cc1	CRE-bla Fsk 10µM (no result: USP2a inhib)
CC(C)=CCC1(CC=C(C)C)C(=O)C(C(=O)c2ccccc2)=C2OC(C)(C)CCC2(CC=C(C)C)C1=O (stereo unspecified)	none (no result: CRE-bla Fsk, USP2a inhib)
CCOC(=O)c1c(C)nc2ccccn12	CRE-bla Fsk inconclusive
COC(=O)[C@@]1(Cc2ccc(F)cc2)[C@H]2c3cc(C(=O)N4CCCC4)n(Cc4ccccc4)c3C[C@H]2CN1C(=O)c1ccccc1	HEK293 cAMP ctrl inconclusive, TSHR agonist inconclusive (no result: USP2a inhib)
COC(=O)c1oc2ccc(Br)cc2c1-n1cccc1	CRE-bla Fsk inconclusive, HEK293 cAMP ctrl 31.6µM, TSHR agonist inconclusive (no result: USP2a inhib)
COc1ccccc1NC(=O)c1oc2ccccc2c1NC(=O)c1cc(OC)c(OC)c(OC)c1	CRE-bla Fsk 1.26µM
Cn1c(=N)c(S(=O)(=O)c2ccccc2)cc2c(=O)n3ccccc3nc21	CRE-bla Fsk 2µM, Casp7 inh inconclusive (no result: Caspase-1 inhib)
COc1ccc(OC)c(C(c2nnnn2C2CCCC2)N2CCN(c3ccc(F)cc3)CC2)c1 (stereo unspecified)	HEK293 cAMP ctrl inconclusive, TSHR agonist inconclusive (no result: USP2a inhib)
O=C(CN1CCOCC1)N1CCN(S(=O)(=O)c2ccccc2)C1c1ccccc1 (stereo unspecified)	CRE-bla Fsk inconclusive, HEK293 cAMP ctrl inconclusive, TSHR agonist inconclusive
COc1cccc(-c2cncnc2NCc2ccc(OC)cc2OC)c1	CRE-bla Fsk inconclusive, HEK293 cAMP ctrl 15.8µM, TSHR agonist inconclusive
Nc1c(OCC(=O)O)ccc2cc(S(=O)(=O)O)ccc12	none (no result: USP2a inhib)
Cc1cc(Cl)ccc1OC(C)C(=O)Nc1ccccc1N1CCOCC1 (stereo unspecified)	HEK293 cAMP ctrl 25µM, TSHR agonist inconclusive
O=c1[nH]c(CSc2nnc(-c3ccncc3)n2Cc2ccco2)nc2ccccc12	CRE-bla Fsk inconclusive
CC[C@@]1(O)C(=O)COc2c1cc1n(c2=O)Cc2c-1nc1cccc(C(C)C)c1c2[Si](C)(C)C	CRE-bla Fsk 12.6µM, Casp7 inh inconclusive (no result: TSHR agonist, USP2a inhib, Caspase-1 inhib)
Cn1c(=O)c(-c2ccc(F)cc2)nc2cnc(N3CCOCC3)nc21	CRE-bla Fsk 2.51µM, HEK293 cAMP ctrl inconclusive, TSHR agonist inconclusive, Casp7 inh inconclusive (no result: Caspase-1 inhib)
Cn1c(=N)c(S(=O)(=O)c2ccc(F)cc2)cc2c(=O)n3ccccc3nc21	CRE-bla Fsk 1.6µM, Casp7 inh inconclusive (no result: Caspase-1 inhib)
COc1ccc(C(c2nnnn2C2CCCC2)N2CCC(C)CC2)c(OC)c1 (stereo unspecified)	HEK293 cAMP ctrl 15.8µM, TSHR agonist inconclusive
c1ccc(C2=NCCCN2)cc1	HEK293 cAMP ctrl inconclusive, TSHR agonist inconclusive
O=C(c1cc2nc(-c3ccccc3)cc(C(F)(F)F)n2n1)N1CCCC1	CRE-bla Fsk inconclusive
O=C(O)c1ccc(S(=O)(=O)c2ccc3c(c2)C(=O)N(CC2CCCO2)C3=O)cc1 (stereo unspecified)	HEK293 cAMP ctrl 20µM, TSHR agonist inconclusive
Cc1ccc(C)c2[nH]c(=O)c(CN(Cc3ccco3)C(=O)Nc3ccccc3)cc12	CRE-bla Fsk inconclusive, HEK293 cAMP ctrl 20µM, TSHR agonist inconclusive, USP2a inhib inconclusive
O=C(N[C@@H](c1ccccc1)[C@@H]1C[C@H]1C(=O)NCc1ccccn1)OCc1ccccc1	none (no result: USP2a inhib)
O=C(O)C(Cc1cccs1)C(=O)O	none (no result: USP2a inhib)
C=C[C@@]1(C)CC(=O)[C@@]2(O)[C@@]3(C)[C@@H](O)CCC(C)(C)[C@@H]3[C@H](O)[C@H](OC(C)=O)[C@@]2(C)O1	CRE-bla Fsk inconclusive, HEK293 cAMP ctrl 0.079µM, TSHR agonist inconclusive (no result: USP2a inhib)
O=C(CSc1nnc(-c2ccccc2)o1)Nc1ccccc1F	none (no result: USP2a inhib)
O=C(O)[C@H]([C@H]1NCCS1)N1C(=O)c2ccccc2C1=O	none (no result: USP2a inhib)
Oc1ccc(Cc2nccc3cc(O)c(O)cc23)cc1O	CRE-bla Fsk inconclusive, Casp7 inh inconclusive (no result: USP2a inhib, Caspase-1 inhib)
CCOC(=O)C1=C(C)OC(N)=C(C#N)C1c1ccsc1 (stereo unspecified)	HEK293 cAMP ctrl 20µM, TSHR agonist inconclusive
Cc1ccc(SCN2CCCCC2)cc1 (tested in a mixture with another compound)	none (no result: USP2a inhib)
C/C=C/Cn1c(SC)nc2c1c(=O)[nH]c(=O)n2C	CRE-bla Fsk 10µM
CCC/C=C(\CCC)C(NC(=O)c1cccs1)c1ccc(C(=O)OC)cc1 (stereo unspecified)	HEK293 cAMP ctrl 13µM, TSHR agonist inconclusive (no result: USP2a inhib)
O=C(CN(CCc1ccccc1)C(=O)CN1C(=O)COc2ccccc21)NCc1ccco1	CRE-bla Fsk inconclusive (no result: USP2a inhib)
COc1ccc(C(C)=O)cc1COC(=O)c1ccc2c(c1)OCO2	CRE-bla Fsk inconclusive, HEK293 cAMP ctrl 32µM, TSHR agonist inconclusive
CN1CCN(c2ncc3nc(-c4ccc(Cl)cc4)c(=O)n(C4CC4)c3n2)CC1	CRE-bla Fsk inconclusive, Casp7 inh inconclusive (no result: Caspase-1 inhib)
Cc1ccc(C)c(Cn2c(CO)nc3ccccc32)c1	HEK293 cAMP ctrl 25.1µM, TSHR agonist inconclusive

Source: PubChem BioAssay
